# Source: PubChem BioAssay
# Neddylation inh = cullin neddylation inhibition; P61081+Q13564; TR-FRET cullin neddylation, biochemical; inhibition, % at 25 µM; hit rate 0.58% among 360,000; in the data active = inhibition above about 36%
# PKA-R2B act = PKA-R2B complex activation. P22694+P31323. activation, % at 11.4 µM. PKA-R2B holoenzyme dissociation, Cy5-IP20 fluorescence polarization; R2B truncated from residue 108, S112A mutant; 0% DMSO only, 100% 113 µM cGMP. hit rate 0.079% among 340,000. AID 504700;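 active = activation above a cutoff set at the mean over all compounds plus 3 SD, cut at about 18% in these data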;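 also: higher means more holoenzyme dissociation and a rise in polarization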
# Target sequence (P31323 whole entry, looked up, other chains not shown, the tested form may be a part): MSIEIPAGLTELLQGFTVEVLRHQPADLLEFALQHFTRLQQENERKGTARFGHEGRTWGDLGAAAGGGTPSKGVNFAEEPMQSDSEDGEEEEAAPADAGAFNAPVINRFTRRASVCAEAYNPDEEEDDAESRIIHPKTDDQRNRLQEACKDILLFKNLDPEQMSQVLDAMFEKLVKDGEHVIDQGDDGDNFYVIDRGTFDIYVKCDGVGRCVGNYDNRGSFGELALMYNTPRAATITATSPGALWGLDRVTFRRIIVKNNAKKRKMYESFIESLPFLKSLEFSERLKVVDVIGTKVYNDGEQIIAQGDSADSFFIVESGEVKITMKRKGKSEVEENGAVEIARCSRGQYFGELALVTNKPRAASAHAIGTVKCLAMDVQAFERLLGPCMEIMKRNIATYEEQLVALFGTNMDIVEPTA
# Rpn11 block = Rpn11 (human) deubiquitinase inhibition. hit rate 0.59% among 360,000. O00487. calls only at 20 µM. human 26S proteasome, Ub4-pepOG fluorescence polarization; 20S core pre-blocked with epoxomicin;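 active = inhibition at 20 µM, scaled to each plate's controls, above about 33%, limit read from the data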
# PKA-R1A activ = activators of PKA-R1A complex; P00514+P68181; PKA-R1A dissociation, Cy5-IP20 fluorescence polarization; scaled: DMSO 0%, 113 µM cGMP 100%; activation, % at 11.4 µM; hit rate 0.083% among 340,000;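 active = percent activation above the mean of all tested compounds plus 3 SD, cut at about 19% in these data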;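 also: higher means more PKAc released from R1A so a rise in polarization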
# Neddyl conf = confirmation of human cullin neddylation inhibitors | TR-FRET cullin neddylation biochemical assay | shares compounds with Neddylation inh | hit rate 13% among 1,800 | AID 652217 | calls only at 25 µM; in the data active = inhibition above about 40%;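 also: neddylation substrate is the cullin 1 ring ligase complex with SKP2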
# The depositor's hits bear a star; i = inactive; . = not tested or not shown; + = active, no number. Shown are actives, neighbours in structure and some others; about 1.3% of the full set was active somewhere.
SMILES,Neddylation inh,PKA-R2B act,Rpn11 block,PKA-R1A activ,Neddyl conf
O=C(N/N=C/c1cccnc1)/C(=C\c1cccs1)NC(=O)c1ccccc1,-6,-3,i,13,.
O=[N+]([O-])c1ccc(Cl)c(-c2ccc(/C=N/n3cnnc3)o2)c1,-42,-14,i,-11,.
COc1ccc(S(=O)(=O)Nc2ccccc2C(=O)NCc2ccco2)cc1,40*,5,i,5,+
Cc1ccc(-c2cc(C(F)(F)F)n3nc(C(=O)NCCCn4ccnc4)cc3n2)cc1C,44*,-2,i,-5,.
COc1ccc(OC)c(NCc2nnc(-c3ccccc3)o2)c1,11,-4,i,2,.
CCOC(=O)c1ccccc1N=Cc1c(O)c2ccccc2oc1=O,40*,1,i,-8,i
CCCc1cc(C(F)(F)F)c(C#N)c(=O)[nH]1,.,-3,i,9,.
COc1ccc2cc3cc(C(=O)NCCc4ccc(OC)c(OC)c4)oc3nc2c1,53*,2,i,-7,+
O=C(NN1C(=O)c2ccccc2NC1c1cccnc1)c1ccccc1 (stereo not drawn),41*,2,i,-11,i
CCCC[n+]1ccn(-c2nc3ccccc3nc2[N-]S(=O)(=O)c2cccs2)c1,43*,-1,i,-13,i
CC(C)CC1C(=O)N(Cc2cn(Cc3ccco3)nn2)CCS(=O)(=O)N1Cc1ccc(-c2ccccc2)cc1 (stereo not drawn),-5,-2,i,-17,.
CC1(C)Cc2c(C#N)c(NC3CCCCC3)nc(-c3ccco3)c2CO1,.,-1,i,3,.
O=S(=O)([N-]c1nc2ccccc2nc1-n1cc[n+](Cc2ccccc2)c1)c1ccccc1,37*,7,i,-4,+
CC(=NNC(=S)N1CCN(c2ccccn2)CC1)c1ccccn1,-12,5,+,-5,.
CN=Cc1c(NC)nc2c(C)cccn2c1=O,43*,-1,i,-7,+
N#CCn1c2ccccc2c2nc3ccccc3nc21,45*,-15,i,-11,i
CCN(CC)c1ccc2c(O)cc(=O)oc2c1,41*,-6,i,-9,i
CCOC(=O)CNC(=O)c1sc(NC(=O)c2ccccc2F)nc1C,44*,-20,i,2,+
COCCn1nnnc1CN(Cc1cccnc1)Cc1cc2cc(OC)ccc2[nH]c1=O,43*,-7,i,-9,i
O=C(O)C1(c2ccccc2)CCN(S(=O)(=O)c2ccc(Br)cc2)CC1,-1,4,i,-16,.
N#CC(C#N)=Cc1cn(-c2ncc(C(F)(F)F)cc2Cl)c2ccccc12,46*,6,i,1,i
CSc1ccc(/C=N/NC(=O)c2sccc2C)cc1,38*,-7,i,3,i
Cc1cc2ccccc2c(=O)n1CC(=O)NCCC1=CCCCC1,7,-3,i,-4,.
CCC(C)c1ccccc1N1CC(C(=O)NCCCn2nc(C)cc2C)CC1=O (stereo not drawn),5,-11,i,-1,.
CC1CCN(S(=O)(=O)c2ccc3c(c2)C(=NO)c2cc(S(=O)(=O)N4CCC(C)CC4)ccc2-3)CC1,39*,5,i,-1,i
SMILES,Neddylation inh,PKA-R2B act,Rpn11 block,PKA-R1A activ,Neddyl conf
CC1(C)Oc2ccc3ccc(=O)oc3c2/C(=C/O)C1=O,44*,-3,i,8,i
COc1cc(/C=C/C(=O)NCc2ccccn2)cc(OC)c1OC,44*,-18,i,5,i
O=C1N=C(N2CCOCC2)S/C1=C/c1ccc(-c2ccc(F)cc2)o1,16,-4,i,-2,.
O=C(Cn1ncc2c([nH]c3ccccc32)c1=O)NCC1CCN(Cc2ccccc2F)CC1,14,-2,i,-5,.
COc1ccc(/C=N/N2C(=O)CSC2=S)cc1,-10,5,i,8,.
COc1ccc(CC(=O)Nc2cc(S(=O)(=O)Nc3ccc(OC)cc3)ccc2OC)cc1,-15,0,i,0,.
N=C(CC1CC(=O)NC(=O)C1)C1=C(O)CCCC1=O,8,-12,i,7,.
Cc1c(C)c2ccc(OC(C)C(=O)NCCN3CCOCC3)c(C)c2oc1=O (stereo not drawn),52*,-4,i,12,i
COc1ccc(CCNC(=O)COC(=O)/C=C/c2ccc(OC)cc2OC)cc1,-1,-2,i,-4,.
CCCCN(C)C1=Nc2cccc3cccc1c23,39*,-1,i,4,i
Cc1ccc(S(=O)(=O)N2C[C@H]3N(C(=O)OC(C)C)N(C(=O)OC(C)C)C[C@H](OC(=O)Nc4cccs4)[C@@]3(O)C2)cc1,-5,-8,i,-9,.
COCCCNC(=O)C(C)N1c2cccc3cccc(c23)S1(=O)=O (stereo not drawn),42*,1,i,3,i
CCSc1nc2c(c(-c3ccc(C)o3)c1C#N)CCCC2,-3,-6,i,-6,.
O=C(O)c1cccc(NC(=S)NC(=O)c2ccc(-c3ccc(Cl)cc3)o2)c1,-27,4,i,-7,.
Cc1cc(NC(=S)N(CCCN2CCN(C)CC2)Cc2ccco2)ccc1Cl,0,-5,i,-6,.
Cc1ccc(S(=O)(=O)Nc2nc3ccccc3nc2NCC2CCCO2)c(C)c1 (stereo not drawn),47*,-3,i,-10,.
COc1ccccc1NC(=O)CSc1nc2c(sc3ccccc32)c(=O)n1CCN(C)C,9,-4,i,-8,.
CCOC(=O)c1nn(-c2ccccc2C)c2nc(CC(C)C)c(C#N)c(=O)n12,40*,-9,i,-6,i
CCOC(=O)[C@]12CCC=C1N(Cc1ccccc1)C(=O)[C@H](CC(=O)NCCC(C)C)C2,8,.,.,.,.
CCN1C(=O)[C@@H]2[C@@H](c3ccc(-c4ccc(F)cc4)c(OC)c3)N3CCC[C@@]3(C(=O)OC)[C@@H]2C1=O,-4,-1,i,-15,.
COc1ccc2oc(C(=O)OCC(=O)Nc3ccccc3)c(C)c2c1,.,-9,i,-5,.
Cc1ccc(-c2nn(-c3ccccc3)cc2C2CC(c3cccs3)=NN2C(=O)CCC(=O)O)cc1 (stereo not drawn),41*,-1,i,-4,i
Cc1ccccc1C(=O)NN1C(=O)CSC1=S,2,-5,i,0,.
COc1ccc(S(=O)(=O)Nc2c(NC3CCCCC3)c3ccccc3oc2=O)cc1OC,41*,-5,i,2,i
COC(=O)CSc1ccc2c(N)c(C(=O)OC)sc2c1,51*,-2,i,-2,+
Cc1ccc(C)c(Cn2c3ccccc3c3cnn(CC(=O)NCCCN4CCOCC4)c(=O)c32)c1,15,-8,i,-1,.
